Reference: PubChem BioAssay AID1851 (National Center for Advancing Translational Sciences (NCATS), 2009)
In all, about 16,000 compounds went through this assay and about 5,800 (36%) were called active. About 23% were inconclusive and are not listed. The call rests on the fitted dose curve; in most records, active means well fitted curve in the direction sought with a large enough effect; inconclusive means small, poorly fitted or top-dose-only effect, or effect the other way; inactive means no such curve, though single readings can be large or run the other way. The list shows a part of the results.

Molecular target: Cytochrome P450 2C19 (Homo sapiens) (UniProt P33261)
Test: Cytochrome panel assay with activity outcomes
Conditions: recombinant CYP, pro-luciferin dealkylation, luminescence, p450-cyp2c19; series mostly up to 57.1 µM; activity, negative = inhibition: at the top concentration
On the % scale 0 is the no-effect control and ±100 the full control effect.

Chain of Cytochrome P450 2C19 (Homo sapiens) (P33261 whole entry, looked up): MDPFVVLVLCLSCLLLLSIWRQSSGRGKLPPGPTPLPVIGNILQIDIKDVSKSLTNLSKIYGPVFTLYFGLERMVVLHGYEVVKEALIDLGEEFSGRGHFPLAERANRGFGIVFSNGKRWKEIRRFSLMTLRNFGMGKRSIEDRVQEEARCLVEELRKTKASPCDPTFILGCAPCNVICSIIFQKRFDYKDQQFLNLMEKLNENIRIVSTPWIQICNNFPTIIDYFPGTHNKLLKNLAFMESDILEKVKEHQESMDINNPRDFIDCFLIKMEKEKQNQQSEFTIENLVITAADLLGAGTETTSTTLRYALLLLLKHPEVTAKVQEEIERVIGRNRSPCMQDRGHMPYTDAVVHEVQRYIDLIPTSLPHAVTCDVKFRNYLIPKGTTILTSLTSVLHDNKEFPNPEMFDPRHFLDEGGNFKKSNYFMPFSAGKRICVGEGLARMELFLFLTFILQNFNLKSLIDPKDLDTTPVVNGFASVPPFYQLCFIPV

AC50, inactive:
Cc1ccccc1-c1nc(NC2CC2)c2ccccc2n1

AC50, active:
CCCCC(=O)Nc1sc2c(c1C(=O)OCC)CCC(C=O)=C2Cl 14.1 µM
COc1ccc(CNc2nc(-c3ccc(C(=O)N(C)C)cc3)nc3ccccc23)c(OC)c1 15.8 µM
O=[N+]([O-])c1ccc(Nc2nc(N/N=C\c3ccc4c(c3)OCO4)nc(N3CCCCC3)n2)cc1 2.24 µM
Cc1c(C(=O)N2CCCCCC2)nnn1-c1nonc1N 7.94 µM
O=C(O)[C@H]1C[C@@H](CP(=O)(O)O)CCN1 7.94 µM
CC(C)Cn1c(SCc2nc3ccccc3c(=O)[nH]2)nc2ccccc2c1=O 2.51 µM
O=C1C(SCCO)=C(SCCO)C(=O)c2ccccc21 0.0794 µM
COc1cc(C2C(C#N)=C(N)N(c3sc4c(c3C#N)CCCC4)C3=C2C(=O)CC(C)(C)C3)cc(OC)c1OC (stereo not given) 10 µM
Cn1c(=O)n(C)c2cc(/C=N/NC(=O)c3ccc(Cl)cc3Cl)ccc21 3.98 µM
O=C(NCCO[N+](=O)[O-])c1cccnc1 3.98 µM
COc1ccc(-c2cc(C3CCN(c4cc(Cl)nc(N)n4)CC3)[nH]n2)cc1 3.16 µM
Cc1sc(NC(=O)c2ccco2)c(C(c2cccnc2)N2CCCC2)c1C (stereo not given) 11.2 µM
O=C(CN(CC1CCCO1)C(=O)CNS(=O)(=O)c1ccc(Cl)cc1)NCCc1ccccc1 (stereo not given) 31.6 µM
COc1ccc(CNc2ccnc(-c3ccccc3C(F)(F)F)n2)c(OC)c1 10 µM
O=C(C1CCN(S(=O)(=O)N2CCOCC2)CC1)N1CCN(c2ccccc2)CC1 25.1 µM
Cc1cc(C)n(CC(O)COc2ccccc2)n1 (stereo not given) 8.91 µM
CS(=O)(=O)N(CC(=O)Nc1c(F)cccc1F)c1ccc(C23CC4CC(CC(C4)C2)C3)cc1 11.2 µM
Cn1c(Oc2ccccc2)c(C=O)c2ccccc21 4.47 µM
Cc1ccc(-n2nnnc2-c2cnc3ccc(Cl)cc3c2-c2ccccc2)cc1 7.94 µM
O=c1ccc(NS(=O)(=O)c2ccccc2)cn1Cc1ccc(Cl)c(Cl)c1 0.2 µM
CCCCC#Cc1ccccc1CC(=O)Nc1ccccc1 0.794 µM
COc1ccc(NC(=S)N(CCc2nc3cc(C)c(C)cc3[nH]2)Cc2cccnc2)cc1 14.1 µM
CC(CCc1ccccc1)NC(=O)/C=C/c1ccccc1 (stereo not given) 8.91 µM
Fc1ccc(CSc2ncnc3sc4c(c23)CCCC4)cc1 0.891 µM
CCCOc1ccc(C(=O)CCNc2ccc(C)c(Cl)c2)cc1 0.398 µM
C[C@@H](COc1ccccc1)N(CCCl)Cc1ccccc1 2 µM
O=c1[nH]n(-c2cccc3cccnc23)c(=O)c2ccccc12 11.2 µM
Cc1cc(NC(=O)c2cc(C(C)C)on2)no1 14.1 µM
CCN=C1NN=C(c2ccc(C)cc2)CS1 10 µM
Cc1ccn2c(NC(=O)c3ccccc3)c(-c3cccs3)nc2c1 17.8 µM
Cn1cccc1C(=O)C(=O)Nc1cccc(Cl)c1Cl 3.16 µM
CN(C)S(=O)(=O)Oc1cccc(C(=O)Nc2ccc(Cl)c(Cl)c2)c1 3.98 µM
O=C(Nc1ccc2nc(-c3ccc(Br)o3)[nH]c2c1)c1ccco1 22.4 µM
Cc1cccc(NC(=S)NC(=O)c2cc(-c3ccccc3)nc3ccccc23)c1 1.58 µM
Cc1ccc(C2CC2C(=O)NN)cc1 (stereo not given) 3.55 µM
CCOC(=O)Nc1ccc(C(=O)Oc2ccccc2)c(O)c1 3.55 µM
Nc1nc(SCC(=O)Nc2ccccc2Sc2ccc(Cl)cc2)n[nH]1 0.0631 µM
COc1ccc(C(=O)N/N=C/c2cccc3cccnc23)cc1 28.2 µM
O=C(CNC(=O)c1ccco1)OC(C(=O)c1ccccc1)c1ccccc1 (stereo not given) 5.62 µM
COc1ccc(Nc2cc(=O)n(C3CCCCC3)c(=O)[nH]2)c(OC)c1 10 µM
CCOC(=O)C1CCCN(C(=O)c2cc3nc(-c4ccc5c(c4)OCO5)cc(C(F)(F)F)n3n2)C1 (stereo not given) 14.1 µM
Cc1ccc(OCCCC(=O)NCc2ccco2)cc1 10 µM
O=C(/C=C/c1cccc(Cl)c1)Nc1ccncc1 0.0708 µM
CC(C)CC(C(=O)OCC(=O)Nc1ncc(Cl)cc1Cl)N1C(=O)c2ccccc2C1=O (stereo not given) 2.24 µM
Cc1ccc(NC2=NC(c3ccccc3)n3c(nc(C)cc3=O)N2)c(C)c1 (stereo not given) 14.1 µM
O=C(N/N=C/c1cccc(F)c1)c1csc2c1CCCC2 7.08 µM
Cc1c(N2CCCC2)cc2c(c1NC(=O)c1ccccc1Cl)C(C)(C)CC2(C)C 0.794 µM
Brc1ccc(-c2nnc(-c3ccccc3)c(N3CCSCC3)n2)cc1 14.1 µM

activity, negative = inhibition, inactive:
Cc1cc(=O)n2c3ccccc3n(CC(O)CN3CCCCC3)c2c1C#N (stereo not given) -17.8%
CC(=O)OC[C@@H]1O[C@H](CCO/N=C(\C)CCC(=O)OC[C@@H]2O[C@H](C#Cc3ccccc3)C=C[C@@H]2Oc2ccc(C)cc2)C=C[C@@H]1OC(C)=O -44.9% [at 11.4 µM]
O=c1[nH]ccc2c(O)cccc12 11.1%
C/C(=N\[N+](C)(C)C)c1ccc(C)c(C)c1 17.4% [at 11.4 µM]
c1ccc2c(c1)CCCc1cc(NCCN3CCOCC3)nnc1-2 38% [at 25.6 µM]
CN(C)C(=O)c1ccc(-c2nccc(NCc3cccnc3)n2)cc1 -1.41%
COc1ccc(CCNC(=O)COC(=O)c2cnc(C)cn2)cc1 -61.1%
Cn1cc(-c2nc3cnc(Oc4ccccc4)nc3n(CCC#N)c2=O)c2ccccc21 -14.4%
Cn1c(=O)c2c(-c3cccc(F)c3)c3c(nc2n(C)c1=O)-c1ccccc1C3O (stereo not given) -77.1%
CCOC(=O)C1=C(N)n2c(s/c(=C/c3ccccc3)c2=O)=C(C(=O)OCC)C1c1ccccc1 (stereo not given) 2.19%
CCNc1ncc2nc(C)c(=O)n(CCC#N)c2n1 -8.35%
OCCN1CCOCCOCCN(CCO)CCN(CCO)CC1 -16.8%
OCCN(C=NC1=NN(c2cccc(C(F)(F)F)c2)CC1)CCO 1.91%
C[C@H]1[C@H](C)OC(=O)C[C@H](O)C[C@H](O)C[C@H](O)CC[C@H](O)[C@H](O)CC(=O)C[C@H](O)[C@H](C(=O)O)[C@H](O)C[C@H](O[C@@H]2O[C@@H](C)[C@H](O)[C@@H](N)[C@@H]2O)C=CC=CC=CC=CCCC=CC=C[C@@](C)(O)[C@H]1O 33.3% [at 11.4 µM]
CCOC(=O)c1c(NC(=O)c2ccc(N3CCOCC3)c([N+](=O)[O-])c2)sc(C)c1C 2.69%
COc1ccccc1NC(=O)c1cnc2n(c1=O)CCS2 -4.96%
COCc1nc2c([nH]1)c(=O)n(C)c(=O)n2CC(C)C -17%
COc1ccc(-n2c(-c3cnccn3)n[nH]c2=S)cc1 -4.23%
COc1cc2c3cc1Oc1c(OC)c(OC)cc4c1[C@@H](Cc1ccc(O)c(c1)Oc1ccc(cc1)C[C@@H]3N(C)CC2)CN(C)C4 -44.9% [at 11.4 µM]
O=C(O)c1cc(=O)cc(C(=O)O)[nH]1 14.5%
Cc1cnc(CNc2nc(-c3ccccc3Cl)nc3ccccc23)cn1 -44.4%
COc1cccc2c1OC1(C)CC2/C(=C(\C)O)C(=O)N1 (stereo not given) -10.3%
CCOC(=O)CCN1C(=O)[C@H]2[C@H]3[C@H](O)[C@H](O)C/C(=N/OC/C=C(\C)CCC=C(C)C)[C@H]3CC[C@@H]2C1=O 12.1% [at 11.4 µM]
CCC(C)NC(=O)C1CCN(C(=O)c2ccccc2)CC1 (stereo not given) -14.8%
CC(=O)NNc1cccc(Cl)n1 11.9%
Clc1ccc2c(NCCNc3ccnc4cc(Cl)ccc34)ccnc2c1 -22.5% [at 11.4 µM]
O=C(O)c1cc([N+](=O)[O-])ccc1NCCCc1ccccc1 -3.04%
CC(C)NC(=O)N1CCC2(CC1)CCN(C(=O)c1ccco1)CC2 18%
O=S(=O)(O)c1ccc2cc(N=Nc3cc(S(=O)(=O)O)c4cccnc4c3O)ccc2c1 -22.6% [at 11.4 µM]
COC(=O)c1[nH]c2cc(OC)ccc2c1NC(=O)CCN1CCSCC1 -20.9%
COC(=O)N/N=C\C=C\c1ccc2c(c1)OCO2 -7.72%
CCOCCCn1cnc2c(c1=O)c1nc3ccccc3nc1n2-c1ccccc1 -8.6%
NC[C@H]1O[C@H](n2cnc3c(N)ncnc32)C[C@@H]1O 7.59% [at 11.4 µM]
Cn1cccc1C(=O)N1CCC2(CC1)CCN(c1ccncc1)CC2 -34.4%
Cc1cccc(Nc2ccncc2S(=O)(=O)NC(=O)NC(C)C)c1 -12.7% [at 25.6 µM]
Cc1noc(C)c1C(=O)N1CCC[C@@]2(CCN(Cc3ccccc3)C2)C1 -4.3%
COc1ccc(-n2c(=O)c(-c3ccc(F)cc3)nc3cnc(OC)nc32)cc1 -29%
O=[N+]([O-])c1ccc(N2CCOCC2)nc1 -21.3%
COc1cc(NC(=O)Cc2c(C(=O)O)[nH]c3ccccc23)cc(OC)c1OC 5.48%
COCCNc1ncnc2ccc(-c3ccccc3CN(C)C)cc12 30.9%
COCCn1c(=O)c(-c2cccs2)nc2cnc(N(C)C)nc21 -26.2%
Cc1cc(=O)c2cc(Cl)ccc2[nH]1 -7.25%
C/C(=N\Nc1nc(N)cc(Cl)n1)c1cccc([N+](=O)[O-])c1 2.88%
Cc1cccc(C(=O)N/N=C/c2ccc(OCC(=O)N3CCCCC3)cc2)c1 -68.9%
Cc1ccc(C)c(/C(=N\N=C(N)N)C2CC2)c1 -19.5% [at 11.4 µM]
N#Cc1cccc(NC(=O)N2CC[C@@]3(CCCN(C(=O)c4ccncc4)C3)C2)c1 -19.1%
CCOCc1cnc(C)nc1NCC(=O)c1c(C)[nH]c2ccccc12 -18.2%
Cc1cc(Br)cc(C)c1OCCCCN(C)C -23.4%
COc1ccc(CNC(=O)C2CSC(=O)C2)cc1 (stereo not given) -5.06%
COc1ncc2nc(-c3ccc(Cl)cc3)c(=O)n(C)c2n1 0.0431%
COC(=O)c1c(C)[nH]c(C)c1C(=O)c1ccccc1Cc1ccccc1 -8.63%
